Compound activity (PubChem BioAssay)
Compounds with a hit are over-represented: about 5.8% of the library has one in this group of screens.
MCF10A rerep: induces DNA re-replication in MCF 10a normal breast cells. 2.9% of 350,000 active. MCF 10A DNA re-replication, Hoechst nuclear intensity, 48 h. Potency, µM (doses to about 46.1 µM), for the others: top-dose activity, positive = re-replication, actives largely listed as activators; also: % of control where 0% means no effect; nearly all actives have a fitted effect of over 50% in size
SW480 rerep: DNA re-replication induction in SW480 cells; SW480 DNA re-replication, Hoechst DNA content imaging, 48 h; Potency, µM (highest dose often 46.1 µM), without a hit: at the top dose re-replication activation, most hits filed as activators; 1.8% of 340,000 active; AID 624297; also: % of control where 0% means no effect; nearly all actives have a fitted effect of over 55% in size
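Readout is total intensity of Hoechst-stained nuclei, excited at 405 nm and collected at 500-530 nm. Compound treatment lasted 48 hr at 37 C in 5% CO2 before staining.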
ALOX12 inh: blocks human arachidonate 12S-lipoxygenase; P18054; purified 12hLO, xylenol orange hydroperoxide absorbance; Potency, µM (highest dose often 108 µM), inactives show at the top dose activity change, negative = inhibition, most hits filed as inhibitors; 1.1% of 580,000 active; also: % is scaled to controls: 0 for no effect and ±100 for the full control effect
Target sequence (P18054 whole entry, looked up): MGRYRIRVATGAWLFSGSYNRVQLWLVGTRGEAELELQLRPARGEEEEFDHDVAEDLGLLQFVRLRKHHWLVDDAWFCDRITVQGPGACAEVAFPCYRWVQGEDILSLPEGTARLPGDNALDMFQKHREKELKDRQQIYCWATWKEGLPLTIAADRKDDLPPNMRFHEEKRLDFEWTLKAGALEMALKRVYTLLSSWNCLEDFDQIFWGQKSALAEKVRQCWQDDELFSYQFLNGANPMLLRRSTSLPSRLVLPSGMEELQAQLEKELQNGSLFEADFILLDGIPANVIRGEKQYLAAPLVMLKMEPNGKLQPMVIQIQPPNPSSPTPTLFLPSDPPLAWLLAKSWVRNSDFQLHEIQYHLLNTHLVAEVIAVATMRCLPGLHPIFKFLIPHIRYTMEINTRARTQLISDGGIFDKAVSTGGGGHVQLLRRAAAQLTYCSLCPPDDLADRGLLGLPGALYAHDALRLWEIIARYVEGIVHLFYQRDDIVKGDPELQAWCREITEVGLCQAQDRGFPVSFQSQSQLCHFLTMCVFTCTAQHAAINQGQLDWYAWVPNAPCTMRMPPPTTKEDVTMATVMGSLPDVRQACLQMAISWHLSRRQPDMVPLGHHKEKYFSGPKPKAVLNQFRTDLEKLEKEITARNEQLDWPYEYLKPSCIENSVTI
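Purified human 12hLO at 150 nM in 25 mM Hepes, 0.01% Triton X-100, pH 7.0, preincubated 15 min at room temperature with compound. Reaction started with 40 uM arachidonic acid, 30 min at room temperature. Hydroperoxide measured by Fe-xylenol orange, 573/405 nm absorbance ratio.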
KB-3-1 cytotox: KB-3-1 parental cell cytotoxicity. KB-3-1 viability, CellTiter-Glo ATP luminescence, 72 h. Potency, µM (titrated, usually from 46.1 µM), hits mostly cytotoxic. 1.4% of 400,000 active. AID 1347075; also: % is scaled to controls: 0 for no effect and ±100 for the full control effect; nearly all actives have a fitted effect of over 60% in size
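72 h, 37 °C compound treatment of KB-3-1 parental cells; CellTiter-Glo added, 10 min, luminescence read. Data corrected against DMSO-only plates and normalized before curve fitting.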
KB-V1 MDR tox: kills drug-selected multidrug resistant KB-V1 cells; KB-V1 MDR cells viability, CellTiter-Glo, 72 h; Potency, µM (top dose mostly 46.1 µM), usual class: cytotoxic; 3.4% of 400,000 active; also: % is scaled to controls: 0 for no effect and ±100 for the full control effect; nearly all actives have a fitted effect of over 60% in size
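Potencies derive from concentration-effect curves fitted to normalized luminescence (CellTiter-Glo) of KB-V1 cells treated for 72 h at 37 degrees C in phenol-red-free DMEM containing 10% FBS.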
PINK1 expr mod: changes PINK1 expression. PINK1 immunofluorescence, high-content cytometry, 24 h. Potency, µM (titrated, usually from 76.6 µM), without a hit: at the highest dose activation (PINK1 increase), actives largely listed as activators. 0.2% of 410,000 active. AID 624263; active = well fitted activation curve with a large enough effect; inconclusive = small, poorly fitted or top-dose-only effect; cell line not stated here; also: % of control where 0% means no effect; nearly all actives have a fitted effect of over 65% in size
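Stable cell line treated 24 h with compounds at 5 concentrations (CCCP controls), then fixed and immunostained for PINK1 plus nuclear and cell stains; PINK1 immunofluorescence quantified by laser-scanning microplate cytometry.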
* marks the source's active call; other numbers are inactive results; i = inactive; ? = inconclusive; . = no result given; [ ] = dose if it differs, or a comment. Unless noted, calls follow the shape of the dose curve; as a rule, active = well fitted curve in the direction sought with a large enough effect; inconclusive = small, poorly fitted or top-dose-only effect, or another doubt; inactive = no such curve, though single readings can be large; an effect the other way counts as inactive or inconclusive. Potency is read from the fitted curve at half-maximal effect.

SMILES	MCF10A rerep	SW480 rerep	ALOX12 inh	KB-3-1 cytotox	KB-V1 MDR tox	PINK1 expr mod
CS(=O)(=O)N(CC(=O)N/N=C/c1cc2c(cc1Br)OCO2)c1ccccc1Br	1.2%	-5.7%	-19.3%	?	18.4µM*	-0.2%
CCOc1ccc(NC(=S)NNc2ccnc3cc(Cl)ccc23)cc1	25.1%	?	?	?	?	?
O=C1C(=Cc2cn(-c3ccccc3)nc2-c2ccc(OCc3ccccc3F)cc2)SC(=S)N1CCS(=O)(=O)O	.	.	?	i	i	0.3%
COC(C(=O)NC1CCCCCCC1)c1ccccc1 (stereo unspecified)	0.1%	-72.2%	0.4%	i	18.4µM*	-1.7%
COc1ccc([N+](=O)[O-])cc1Nc1c2ccccc2nc2ccccc12	2.91µM*	?	-86.4%	?	i	2.4%
Cc1cccc(C)c1NC(=O)COC(=O)c1c2c(nc3ccccc13)/C(=C\c1ccc3c(c1)OCO3)CCC2	?	?	-13.5%	i	i	-0.2%
Cc1ccc(Nc2c([N+](=O)[O-])ccc3nonc23)c(C)c1	-1.8%	-3.2%	39.3%	i	i	5.4%
CC(C)CNc1nc2c(c(=O)[nH]c(=O)n2C)n1C(C)C	.	.	19.8%	.	.	.
CC1=C(C)C(=O)C(N2CCOCC2)=CC1=O	-6.4%	-5.7%	-25.1%	i	i	-0.5%
CC1(C(=O)NCc2ccccc2Br)CCN1Cc1ccccc1OC(F)F (stereo unspecified)	.	.	16.0%	i	23.1µM*	7.6%
Cc1cc(OCC(=O)Nc2sc3c(c2C(=O)N2CCOCC2)CCCC3)ccc1Cl	.	.	-2.6%	.	.	.
COc1ccccc1CNC(=O)[C@@H]1CCCN1C(=O)C1CCN(S(=O)(=O)c2ccc(C)cc2)CC1	0.5%	-0.6%	-10.6%	i	16.4µM*	3.9%
COc1ccc(C(=O)Nc2ccc(C(=O)Nc3nccs3)cc2)cc1[N+](=O)[O-]	-3.2%	10.3µM*	12.3%	?	i	1.3%
CNC(=O)CSc1ccccc1OC	.	.	-10.1%	.	.	.
CC1CCCN(CCCOc2ccc(Cl)cc2Br)C1 (stereo unspecified)	?	5.6%	?	?	16.4µM*	-0.8%
COc1ccc(Cc2c(-c3ccc(F)cc3)nc3ccc(Cl)cn23)c(C)c1	.	.	28.2µM*	i	i	1.1%
N#Cc1nc(-c2cccs2)oc1N1CCN(C(=O)c2cccc(Cl)c2)CC1	.	.	54.0%	.	.	.
CSc1cccc(NC(=O)Cn2c(N3CCC(C)CC3)nc(C)cc2=O)c1	.	.	24.7%	.	.	.
Cc1cc(C)nc(SCc2cn3c(C)cccc3n2)n1	2.6%	-5.2%	-19.3%	i	i	2.2%
O=C(NCCc1ccccc1)C1CCN(S(=O)(=O)N2CCOCC2)CC1	0.7%	-21.2%	0.5%	i	i	-0.1%
O=C(NCCc1ccccn1)c1cc(-c2ccncc2)nc2ccccc12	.	.	-28.7%	.	.	.
CCOC(=O)c1cnc(Nc2nc3ccccc3o2)nc1CSc1ncccn1	10.4%	-2.5%	.	i	i	6.1%
COC(=O)Nc1ccc(C)cc1NC(=O)OC	-0.3%	1.1%	7.6%	i	i	3.5%
COc1ccc(NC(=O)CN2C(=O)C(C)Oc3ccccc32)cc1 (stereo unspecified)	4.7%	3.1%	-3.3%	i	?	11.5%
COCCN1C(=O)c2ccccc2C(C(=O)Nc2ccc(C(C)=O)cc2)C12CCCC2 (stereo unspecified)	.	.	-5.8%	.	.	.
SMILES	MCF10A rerep	SW480 rerep	ALOX12 inh	KB-3-1 cytotox	KB-V1 MDR tox	PINK1 expr mod
O=C(NC(=S)Nc1ccc(N2CCCCC2)cc1)c1ccco1	?	?	-13.6%	i	8.2µM*	-1.8%[38.3 µM]
c1ccc(CC2=NOC3(CCN(Cc4ccccc4)C3)C2)cc1 (stereo unspecified)	.	.	55.3%[176 µM]	.	.	.
O=C(NN=C1c2ccccc2-c2ccccc21)c1ccccn1	6.3%	?	24.6%	i	5.17µM*	20.3%[38.3 µM]
c1ccc(Cn2cc(CN3CCCC3)c(-c3ccc4c(c3)OCO4)n2)cc1	.	.	17.7%	.	.	.
CC(C)(C)c1ccc(C(=O)Nc2nc3c(s2)C[C@@H]2[C@](C)(CO)[C@H](O)CC[C@@]2(C)[C@@H]3CC(=O)N2CCOCC2)cc1	.	.	6.2%	.	.	.
CCOC(=O)/C=C(C)/C=C/C=C(C)/C=C/c1c(C)cc(OC)c(C)c1C	26.6µM*	1.2%	.	.	.	.
CN(C)C(=O)c1ccc(NC(=O)Cn2nc(-c3ccc(Cl)cc3)c3ccccc3c2=O)cc1	.	.	-1.5%	.	.	.
CCn1cnc2cc(NCc3cccs3)ccc21	-3.0%	-2.8%	4.4%	i	i	2.0%
Cc1ccc(-c2nc(CNC(=O)[C@@H]3CCC[C@H](N)C3)[nH]c2-c2ccccn2)cc1	.	.	35.6%	.	.	.
COc1cc(-c2cc(C(=O)Nc3cccc(C(C)=O)c3)c3ccccc3n2)cc(OC)c1OC	?	1.9%	14.7%	?	20.6µM*	4.0%
COc1cc2c(cc1OC)[C@@H](Cc1ccc(OCCC#N)cc1)N(C)CC2	-12.6%	-2.8%	0.0%	i	i	0.1%
Fc1ccc(-c2nc3ccc(Br)cn3c2Cc2ccccc2)cc1	.	.	?	20.6µM*	i	12.8%
Cc1ccc(NC(=O)c2ccccc2NCC(=O)N2CC(=O)Nc3ccccc32)cc1	.	.	4.2%	.	.	.
CCn1c(SCC(=O)Nc2nc(-c3ccccc3)cs2)nnc1-c1ccccc1	2.8%	-16.4%	1.0%	i	18.4µM*	-1.6%[38.3 µM]
COc1cc2c(cc1NCc1ccccn1)oc1ccccc12	23.1µM*	3.4%	-24.4%	i	i	1.0%
CCCOc1nc2c(c(=O)n(C)c(=O)n2C)n1Cc1cccc2ccccc12	17.6%	9.7%	0.7%	i	5.8µM*	0.8%[38.3 µM]
C/C(=N\NC(=S)NCc1ccccc1)c1ccccc1F	-17.5%	-8.7%	35.5µM*	i	i	4.0%
CCC(=O)N1N=C(c2ccccc2)CC1c1ccc([N+](=O)[O-])cc1 (stereo unspecified)	12.1%	?	3.6%	i	14.6µM*	7.8%
CSc1ncc2[nH]c(C(O)c3ccccc3)nc2n1 (stereo unspecified)	2.0%	0.3%	-3.3%	3.26µM*	8.2µM*	-1.0%
CCOC(=O)Cc1ccc(NC(=O)NC(C)C(=O)N2CCc3ccccc32)cc1 (stereo unspecified)	.	.	-12.3%	.	.	.
C=CCNC(=O)C(=O)Nc1ccc2c(c1)N(S(=O)(=O)c1cccs1)CCC2	?	?	4.6%	?	23.1µM*	5.7%
c1cncc(CNc2nc(-c3cccnc3)nc3ccccc23)c1	3.7%	2.4%	?	i	i	1.7%
CCN(CC)C(=O)c1cccc(NC(=O)c2cccc3cccnc23)c1	.	.	-23.0%	.	.	.
O=C(Cc1ccc(Cl)cc1)NCCS(=O)(=O)N1CCN(c2ccccc2F)CC1	18.4µM*	?	?	13µM*	7.31µM*	5.2%
Cc1ccc2c(c1)[C@H]1[C@H](CO2)[C@H](c2ccccc2)[C@]2(C)C(=O)Nc3ccc(Br)cc3C(=O)N12	10.8%	?	?	i	i	3.5%
